Laboratory results: PubChem BioAssay AID759 (NMMLSC, 2007)
The whole screen tested about 190,000 compounds, of which about 270 (0.14%) were called active. Another 2% or so got no clear call; they are omitted.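 Rule for the calls: active = GTP binding activity at least 20% away from the 100% baseline, either lowered as inhibitor or raised as activator; inconclusive = flagged as likely green fluorescent, judged across all proteins in the well; inactive = the rest.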 This excerpt belongs to a sample that is enriched for actives.

Target: GTPase HRas (Homo sapiens) (UniProt P01112)
Sequence (P01112 whole entry, looked up): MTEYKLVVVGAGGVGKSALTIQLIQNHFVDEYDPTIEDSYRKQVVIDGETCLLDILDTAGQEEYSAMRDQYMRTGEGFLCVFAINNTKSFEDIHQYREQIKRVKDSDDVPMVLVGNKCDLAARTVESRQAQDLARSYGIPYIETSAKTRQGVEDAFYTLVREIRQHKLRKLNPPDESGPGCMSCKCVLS
Test: modulators of GTP binding to HRas wildtype, primary screen, biochemical, bead-based flow cytometry, multiplex (AID 759);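 note: 0% = unlabeled GTP competition control and 100% = no-compound control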
Conditions: GST-Ras wt beads, Bodipy-FL-GTP binding, at 10 µM, actives lie on both sides

SMILES	GTP binding activity
CCCC(C)n1[nH]c(=O)c2c1NC(=O)CSC2c1ccc(OC)c(OC)c1 (stereo not given)	98% (inactive)
CC1=CC(=Cc2sc3ccccc3[n+]2C)C=C(C)O1	103% (inactive)
Cc1ccsc1C(=O)C1CCCN(Cc2ccc(O)cc2)C1 (stereo not given)	98% (inactive)
COc1ccc(CN2C(=O)NC(=O)/C(=C\c3ccc(OC)c(OC)c3OC)C2=O)cc1	97% (inactive)
CCOc1ccc(C2SCC(=O)Nc3c2c(C)nn3C2CCOC(C)(C)C2)cc1 (stereo not given)	73% (active)
